Test results published in PubChem BioAssay (NCI).
Compounds without any hit were thinned out: in the full panel of roughly 83,000, 20% have a hit.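 Each cell line was grown in a 96-well plate and treated with one concentration of compound for 48 hours. Values below 10 were considered active.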 Unmarked numbers belong to inactive results. Activity calls are given as the source filed them.

Assays:
Test in all cases: NCI-60 one-dose screen, 48 h (100 = growth as untreated, 0 = no growth, -100 = all killed)
Conditions in all cases: 10 µM unless noted
[1] = tested on: T-47D breast
[2] = tested on: BT-549 breast
[3] = tested on: MDA-MB-435 melanoma
[4] = tested on: SW-620 colon
[5] = tested on: MCF7 breast
[6] = tested on: HCT-116 colon
[7] = tested on: HCC-2998 colon
[8] = tested on: KM12 colon

| SMILES | growth [1] | growth [2] | growth [3] | growth [4] | growth [5] | growth [6] | growth [7] | growth [8] |
| --- | --- | --- | --- | --- | --- | --- | --- | --- |
| COC(=O)/C=C1/SC(N2N=C(c3cccs3)CC2c2ccc(F)cc2)=NC1=O (stereo not drawn) | 38.9% | 66.1% | 43.2% | 3.45% (active) | 10.1% | -15.3% (active) | 33.7% | 30.5% |
| C=C[C@]1(C)C=C2CC[C@@H]3C(C)(C)C(=O)CC[C@@]3(C)[C@@H]2CC1 | 105% | 126% | 101% | 105% | 101% | 103% | 107% | 98.6% |
| Cn1cc(-c2nonc2-c2cn(C)c3ccc(Br)cc23)c2ccccc21 | 23.6% | 34% | -20.3% (active) | 14.7% | 15.4% | 17.1% | 67.9% | 23.3% |
| N#C/C(=N\Nc1ccc(Cl)cc1)C(=O)Nc1cc(-c2ccccc2)nn1-c1ccccc1 | 14.7% | 11.4% | 28.6% | 21.4% | 16.9% | 8.26% (active) | 39.4% | 32.4% |
| Cc1nc2sc(C(=O)Nc3cccc4ncccc34)c(N)c2cc1C(C)O (stereo not drawn) | 76.2% | 79% | -8.44% (active) | 59.2% | 38.4% | 70.1% | 76.5% | 59.2% |
| Cc1nn(-c2nc(-c3cc4ccccc4oc3=O)cs2)c(C)c1N=Nc1ccccc1 | 95.3% | 99.7% | 101% | 103% | 89.3% | 105% | 111% | 100% |
